The values that follow come from PubChem BioAssay.

Where “and” joins values, the source holds several entries; their conditions need not be identical. Equal values may be shown once. Calls of active or inactive are those of the source. Unless noted, the rule behind the calls is not given here.

Test [1] has as its system Aerobactin synthetase IucA (Klebsiella pneumoniae). Kind of test: inhibition of K. pneumoniae IucA enzyme – biochemical, Tocris library, absorbance (AID 1345561).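 Note: 100% = enzyme without compound and 0% = no enzyme.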 The conditions noted are these: purified IucA enzyme assay, absorbance (OD) read-out; stronger effect = lower value;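 tested at 8 µM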.
Test [2] in a line: viability loss with induced miR-34 in A549 – imaging, A549 dox-inducible miR-34, nuclei and caspase counts, primary screen (AID 1347080;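 active = compounds whose cell count with miR-34 switched on is under 0.7 times the count with it off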). The note with it: A549 miR-34 inducible, Hoechst nuclei count, 48 h.
Test [3] is described as follows: galactose survival enhancers in mitochondrial complex I cybrids – cell-based, galactose medium, ATP luminescence, primary screen (AID 1645843;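 active = z-score of at least 1.8 in each of two replicates, scored against plate mean and spread of sample wells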;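 note: positive z means more ATP and so rescue of galactose-driven cybrid death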). The note with it: complex I mutant cybrid cells, 72 h, stronger effect = higher value.
Test [4] can be described thus: compounds altering circadian rhythm period length – cell-based, LOPAC library, luminescence reporter (AID 2774).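 Note: values are relative to mean of DMSO wells on each plate.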 The note with it: circadian reporter cells, at 7 µM, actives lie on both sides.
Test [5] relates to Hepatitis C virus NS3 helicase. Kind of test: blockers of NS3h binding to ssDNA – biochemical, fluorescence polarization, LOPAC1280 library, primary screen (AID 687035; in the data active = inhibition above about 37%). The note with it: Purified HCV NS3 helicase, Cy5-dT15 ssDNA binding fluorescence polarization; stronger effect = higher value; concentration not given here. (Polarisation of emitted light reports the rotation of a fluorescent probe.)

Test [6] in a line: compounds altering Cy5-DNA-NS3h complex signal – biochemical, LOPAC1280, artefact control for HCV NS3 helicase inhibitor project (AID 687037). The conditions noted are these: Cy5-DNA-NS3h complex fluorescence interference counterscreen. Background: A counterscreen serves to expose hits that act by an unwanted route or on another target.
A short description of test [7]: blockers of cellular phospholipid synthesis – cell-based, LOPAC library, screen 4, primary screen (AID 1347384). The note with it: animal cells, phospholipid biosynthesis inhibition screen; at 10 µM.
Test [8] can be described thus: compounds altering viability of human ES cells (AID 493140).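 Note: cells exposed to compounds for four days before counting.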 The conditions noted are these: human embryonic stem cell survival screen; stronger effect = higher value.
Test [9] can be described thus: P. berghei load reduction in hepatocytes – cell-based, HepG2, luciferase luminescence, HepG2 viability, primary screen (AID 624349; in the data active = parasite load remaining mostly below about 12%, no sharp cut-off; inactive = mostly above about 10%;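 note: 100% = mean of DMSO negative control wells on the same plate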). The note with it: P. berghei liver stage in HepG2, luciferase luminescence, concentration not given here; parasite load remaining: stronger effect = lower value; viability: measured here: HepG2 viability without parasites.
Test [10] can be described thus: MELAS cybrid and Rieske KO viability enhancers – cell-based, MELAS cybrids, Rieske KO mouse fibroblasts, CellTiter-Glo, primary screen (AID 1508586;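 active = mean z-score across replicates of 1.96 or higher in either the MELAS or the Rieske mutant cell line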;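 note: z relative to plate mean and SD of compound and empty wells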). The conditions noted are these: low glucose. A general note: In ATP-based viability assays light output follows the ATP content of the culture.
The test system of test [11] is Aerobactin synthetase IucA (Klebsiella pneumoniae, hypervirulent). Nature of the test: biochemical IucA inhibition screen of LOPAC library by absorbance (AID 1346212).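 Note: 100% = no compound wells and 0% = no enzyme wells.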 The conditions noted are these: IucA enzyme assay, absorbance (OD) readout; stronger effect = lower value;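 tested at 8 µM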.
[12] abbreviates: measured here: relative caspase fold change +Dox/-Dox.
The mark [13] stands for this setting: measured here: total cells with miR-34 induction, stronger effect = lower value.
Where [14] appears, read: measured here: total cells without miR-34 induction.
Where [15] appears, read: stronger effect = lower value, cell number ratio, induced over uninduced.

What is called remaining activity is the signal under treatment as a percentage of the control signal. Turning to `O=C1C2CCN(CC2)C1(CO)CO`, the remaining activity in test [1] is 120% (inactive). For the same compound, the fold change in test [2] (stronger effect = lower value) was 1.16 (inactive) and 0.936 (inactive) and 0.92 (inactive); in test [2] (setting [12]), 1.5 and 1.74 and 0.604. The cell count in test [2] (setting [13]) was 4350 and 5660 and 9650; in [2] (setting [14]), 3770 and 6050 and 10500. In test [3], the z-score is -0.76 (inactive).

As usually defined, the inhibition is the relative decrease from the control value, in per cent. With `NC(C(=O)O)c1cc(=O)[nH]o1` (stereo not drawn), the period change in [4] was 0.025 h (inactive). Besides, in test [5], the inhibition is -1% (inactive). The fluorescence ratio (interference) in test [6] was 0.9 (inactive). The remaining activity in test [1] is 105% (inactive). Also, the fold change in test [2] (stronger effect = lower value) is 1.08 (inactive) and 0.946 (inactive); in test [2] (setting [12]), 1.44 and 1.4. The cell count is 10500 and 9700 in test [2] (setting [13]); 9770 and 10300 in test [2] (setting [14]). Besides, the result in test [7] was inactive. For the same compound, the z-score in test [3] was 0.635 (inactive) and 0.185 (inactive).

Regarding `COc1ccc(C(=O)c2c(C)n(CCN3CCOCC3)c3cc(I)ccc23)cc1`, the remaining activity in test [1] was 93.9% (inactive). For the same compound, the fold change in test [2] (stronger effect = lower value) was 1.09 (inactive); in test [2] (setting [12]), 0.642. Moreover, the cell count stood at 2860 in test [2] (setting [13]) and 2630 in test [2] (setting [14]). The z-score in test [3] was -0.38 (inactive).

As to `Cc1o[nH]c(=O)c1CC(N)C(=O)O` (stereo not drawn), the period change in [4] is -0.03 h (inactive). For the same compound, the inhibition in test [5] was -4% (inactive). Moreover, the fluorescence ratio (interference) in test [6] was 0.9 (inactive). Further, in [1], the remaining activity is 111% (inactive) and 121% (inactive). In addition, the fold change in test [2] (setting [15]) is 0.968 (inactive) and 0.976 (inactive) and 0.969 (inactive); in test [2] (setting [12]), 1.08 and 0.707 and 0.956. The cell count was 10200 and 8490 and 9480 in test [2] (setting [13]); 10500 and 8700 and 9780 in test [2] (setting [14]). Also, the compound was classed as inactive in [7]. The z-score in test [3] was 0.295 (inactive) and -0.475 (inactive) and -0.075 (inactive).

Turning to `CN1C2CCC1CC(OC(c1ccc(F)cc1)c1ccc(F)cc1)C2` (stereo not drawn), the remaining activity in test [1] is 99.4% (inactive). The fold change is 1.03 (inactive) in [2] (setting [15]) and 1.19 in test [2] (setting [12]). Moreover, the cell count in test [2] (setting [13]) is 7710; in test [2] (setting [14]), 7460. The z-score in [3] is -0.46 (inactive).

In general, viability refers to a per cent measure of how many cells are alive, often set against a control. With `C[C@@]12N[C@@H](Cc3ccccc31)c1ccccc12`, the survival in test [8] is 4.17 (inactive). Also, the parasite load remaining in test [9] is 76.1% (inactive). The compound further came in with a viability in test [9] of 94%. In test [1], the remaining activity was 98.4% (inactive). In addition, the fold change in test [2] (stronger effect = lower value) is 0.9 (inactive) and 1.01 (inactive) and 0.896 (inactive); in test [2] (setting [12]), 1.15 and 0.684 and 0.656. The cell count in test [2] (setting [13]) is 9800 and 8290 and 9030; in test [2] (setting [14]), 10900 and 8240 and 10100. For the same compound, the z-score in test [10] (MELAS cybrid survival, CellTiter-Glo 48 h, stronger effect = higher value) is -0.404 (inactive) and 0.719 (inactive); in [10] (Rieske KO mouse fibroblast survival, CellTiter-Glo 72 h), -0.00785 and -0.0901; in [3] it was 0.79 (inactive).

`CCNC(=O)[C@H]1O[C@@H](n2cnc3c(N)ncnc32)[C@H](O)[C@@H]1O`: the values for the remaining activity in test [1] and in test [11] were 122% (inactive) and 120% (inactive), respectively. The fold change in test [2] (setting [15]) is 0.978 (inactive); in test [2] (setting [12]), 0.831. The cell count in test [2] (setting [13]) is 8940; in [2] (setting [14]), 9140. Also, the z-score in test [3] is -0.23 (inactive).

`CCCN(CCC)C1CCc2ccc(O)cc2C1` (stereo not drawn): the period change in test [4] is 0.255 h (inactive). In addition, the inhibition in test [5] was -4% (inactive). The fluorescence ratio (interference) in test [6] is 1 (inactive). In addition, the remaining activity in test [1] is 121% (inactive). Also, the fold change in [2] (stronger effect = lower value) was 0.974 (inactive) and 1.05 (inactive); in test [2] (setting [12]), 0.963 and 0.686. Also, the cell count was 10200 and 7960 in test [2] (setting [13]); 10500 and 7600 in test [2] (setting [14]). For the same compound, the outcome in [7] was inactive. Besides, the z-score in test [3] is -0.285 (inactive) and -0.13 (inactive).

In the case of `N#Cc1ccc(N2CCN(C(=O)COc3ccc4[nH]cc(CCN)c4c3)CC2)cc1`, in test [1], the remaining activity was 112% (inactive). Besides, the fold change was 0.857 (inactive) in [2] (setting [15]) and 1.69 in [2] (setting [12]). For the same compound, the cell count in test [2] (setting [13]) worked out at 8510; in [2] (setting [14]), 9930. Also, the compound was called inactive in [7]. The z-score in [3] is 0.16 (inactive).
